In PubChem BioAssay AID1159580 (chemical genetic matrix, 2015):
Where “and” joins values, the source holds several entries; their conditions need not be identical. Equal values may be shown once. In all, about 5,500 compounds went through this assay and about 2,000 (36%) were called active. Inconclusive results (about 18%) are left out. Rule as the data show it: active = normalized growth mostly below about 0.91 (no sharp cut-off); inconclusive = no clear call, values can overlap the other calls; inactive = mostly above about 0.92. The list shows a part of the results.

Experiment: chemical genetic growth profiling, strain panel (AID 1159580);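 also: tested at 20 µM; growth read once vehicle control cultures reached saturation at 30 °C; 1 = growth at the plate median or of vehicle wells; lower values mean less growth of the strain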
Details: S. cerevisiae deletion strains, growth OD

Measured: normalized growth

COC1=C[C@@H]2[C@@H]3Cc4ccc(OC)c(O)c4[C@]2(CCN3C)CC1=O
inactive: locus YAL013W, strain DEP1, stronger effect = lower value 0.985 | locus YAL021C, strain ccr4, stronger effect = lower value 1.01 | locus YAL026C, strain drs2, stronger effect = lower value 1 | locus YAL030W, strain snc1, stronger effect = lower value 1 | locus YBL061C, strain skt5, stronger effect = lower value 1.01 | locus YBR009C, strain hhf1, stronger effect = lower value 1 | locus YBR021W, strain FUR4, stronger effect = lower value 1.04 | locus YBR023C, strain chs3, stronger effect = lower value 1 | locus YBR171W, strain sec66, stronger effect = lower value 0.983 | locus YBR229C, strain ROT2, stronger effect = lower value 0.961 | locus YBR231C, strain swc5, stronger effect = lower value 0.995 | locus YBR279W, strain paf1, stronger effect = lower value 0.991 | locus YCL011C, strain gbp2, stronger effect = lower value 1 | locus YCL016C, strain dcc1, stronger effect = lower value 0.977 | locus YCL029C, strain bik1, stronger effect = lower value 0.967 | locus YCL069W, strain vba3, stronger effect = lower value 1.01 | locus YCR088W, strain abp1, stronger effect = lower value 0.987 | locus YDL005C, strain med2, stronger effect = lower value 0.997 | locus YDL035C, strain GPR1, stronger effect = lower value 1 | locus YDL040C, strain nat1, stronger effect = lower value 1 | locus YDL074C, strain BRE1, stronger effect = lower value 0.952 | locus YDL101C, strain DUN1, stronger effect = lower value 0.972 | locus YDL134C, strain PPH21, stronger effect = lower value 0.981 | locus YDL185W, strain tfp1, stronger effect = lower value 0.929 | locus YDL192W, strain arf1, stronger effect = lower value 0.987 | locus YDR001C, strain nth1, stronger effect = lower value 1 | locus YDR069C, strain doa4, stronger effect = lower value 0.979 | locus YDR101C, strain arx1, stronger effect = lower value 1 | locus YDR137W, strain rgp1, stronger effect = lower value 0.972 | locus YDR150W, strain NUM1, stronger effect = lower value 0.971 | locus YDR159W, strain sac3, stronger effect = lower value 0.967 | locus YDR162C, strain NBP2, stronger effect = lower value 0.969 | locus YDR195W, strain ref2 0.967 | locus YDR297W, strain sur2, stronger effect = lower value 1 | locus YDR318W, strain mcm21, stronger effect = lower value 0.995 | locus YDR334W, strain swr1, stronger effect = lower value 0.984 | locus YDR335W, strain msn5, stronger effect = lower value 0.986 | locus YDR388W, stronger effect = lower value 0.984 | locus YDR392W, strain spt3, stronger effect = lower value 0.988 | locus YDR502C, strain sam2, stronger effect = lower value 0.986 | locus YEL003W, strain gim4, stronger effect = lower value 1 | locus YEL037C, strain rad23, stronger effect = lower value 0.999 | locus YEL061C, strain CIN8 (second series), stronger effect = lower value 0.999 | locus YEL061C, strain CIN8, stronger effect = lower value 0.982 | locus YER015W, strain faa2, stronger effect = lower value 0.986 | locus YER016W, strain bim1, stronger effect = lower value 1 | locus YER110C, stronger effect = lower value 0.969 | locus YER111C, strain swi4, stronger effect = lower value 1.01 | locus YER155C, strain BEM2 (second series), stronger effect = lower value 1.01 | locus YER155C, strain BEM2, stronger effect = lower value 1 | locus YER167W, strain BCK2, stronger effect = lower value 1 | locus YFR010W, strain ubp6, stronger effect = lower value 1.01 | locus YGL078C, strain dbp3, stronger effect = lower value 0.971 | locus YGL086W, strain mad1, stronger effect = lower value 0.99 | locus YGL167C, strain pmr1, stronger effect = lower value 0.986 | locus YGL173C, strain kem1, stronger effect = lower value 0.99 | locus YGL227W, strain vid30, stronger effect = lower value 1 | locus YGL240W, strain doc1, stronger effect = lower value 1 | locus YGL248W, strain PDE1, stronger effect = lower value 0.972 | locus YGL253W, strain hxk2, stronger effect = lower value 1.01 | locus YGR078C, strain PAC10, stronger effect = lower value 0.965 | locus YGR135W, strain pre9, stronger effect = lower value 0.959 | locus YGR229C, strain SMI1, stronger effect = lower value 0.974 | locus YGR252W, strain gcn5, stronger effect = lower value 1 | locus YHR013C, strain ard1, stronger effect = lower value 0.962 | locus YHR027C, strain rpn1, stronger effect = lower value 0.992 | locus YHR030C, strain SLT2, stronger effect = lower value 1 and 1.03 | locus YHR079C, strain IRE1 (second series), stronger effect = lower value 0.987 | locus YHR079C, strain IRE1, stronger effect = lower value 1.03 | locus YHR094C, strain hxt1, stronger effect = lower value 0.978 | locus YHR129C, strain ARP1, stronger effect = lower value 0.996 | locus YHR142W, strain chs7, stronger effect = lower value 0.999 | locus YHR200W, strain rpn10, stronger effect = lower value 0.975 | locus YIL066C, strain RNR3, stronger effect = lower value 0.972 | locus YIL073C, strain SPO22, stronger effect = lower value 1.03 | locus YIL125W, strain kgd1, stronger effect = lower value 0.968 | locus YIR030C, strain dcg1, stronger effect = lower value 0.989 | locus YJL092W, strain hpr5, stronger effect = lower value 0.997 | locus YJL095W, strain BCK1 (second series), stronger effect = lower value 1 | locus YJL095W, strain BCK1, stronger effect = lower value 0.963 and 1.03 | locus YJL115W, strain asf1, stronger effect = lower value 1.01 | locus YJL129C, strain trk1, stronger effect = lower value 0.977 | locus YJL134W, strain LCB3, stronger effect = lower value 0.989 | locus YJL154C, strain vps35, stronger effect = lower value 0.988 | locus YJL164C, strain tpk1, stronger effect = lower value 0.997 | locus YJL166W, strain qcr8, stronger effect = lower value 1 | locus YJL168C, strain set2, stronger effect = lower value 0.982 | locus YJL187C, strain SWE1 (second series), stronger effect = lower value 0.958 | locus YJR043C, strain POL32, stronger effect = lower value 1.03 | locus YJR066W, strain TOR1, stronger effect = lower value 0.97
